An excerpt weighted towards active compounds, which were near 3.7% of everything screened.
TGFb inhibitor: inhibitors of TGF-b signaling; HepG2 CAGA-GFP TGF-b/SMAD3 reporter, GFP fluorescence, 18 h; TGF-beta stimulated, 500 pg/mL final; 1.2% of 410,000 active; Potency, µM (series often up to 46.1 µM), most hits filed as inhibitors; also: nearly all actives have a fitted effect of over 65% in size
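Read-out: total well GFP (ex488/em500-530) summed from mean per-cell fluorescence. Cells: HEPG2 CAGA-GFP, 1% FBS DMEM, 18 h at 37 degrees C with 500 pg/mL final TGF-beta. Unstimulated wells served as the full-inhibition control; stimulated DMSO wells = 0%.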
GLP-1R inv ag: GLP-1 receptor (human) inverse agonism; P43220; HEK293 GLP-1R CRE-luciferase, luminescence, 24 h; GLP-1R form is constitutively active; Potency, µM (titrated, usually from 38.3 µM), hits mostly inhibitors; 1.6% of 410,000 active; AID 624417; also: nearly all actives have a fitted effect of over 55% in size
Target sequence (P43220 whole entry, looked up): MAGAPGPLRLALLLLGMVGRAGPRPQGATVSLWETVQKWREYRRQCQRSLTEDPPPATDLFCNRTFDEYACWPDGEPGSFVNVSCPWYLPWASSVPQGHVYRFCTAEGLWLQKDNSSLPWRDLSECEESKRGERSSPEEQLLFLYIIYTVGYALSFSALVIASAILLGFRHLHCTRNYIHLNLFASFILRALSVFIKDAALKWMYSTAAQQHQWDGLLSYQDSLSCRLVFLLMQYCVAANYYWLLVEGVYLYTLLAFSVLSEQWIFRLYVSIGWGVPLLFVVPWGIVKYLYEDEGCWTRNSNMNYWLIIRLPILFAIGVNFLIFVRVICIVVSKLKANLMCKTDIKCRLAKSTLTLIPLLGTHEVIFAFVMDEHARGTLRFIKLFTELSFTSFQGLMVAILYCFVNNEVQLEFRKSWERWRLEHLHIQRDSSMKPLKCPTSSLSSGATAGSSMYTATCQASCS
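Constitutively active GLP-1R drives a cAMP-responsive luciferase in stably transfected HEK293 cells; test compounds are added after overnight (12 h) attachment and left 24 hr, and signal loss in luminescence marks inhibition.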
GLP-1R agonist: agonists of human GLP-1 receptor; HEK293 GLP-1R CRE-luciferase, luminescence, 4-6 h; cells express a hypersensitive GLP-1R form; Potency, µM (titrated, usually from 45.6 µM), actives largely listed as activators; 0.007% of 380,000 active
HepG2 tox: HepG2 cytotoxicity, counter-screen for TGF-b inhibitors. HepG2 CAGA-GFP viability, ATP luminescence, 18 h. Potency, µM (highest dose often 46.1 µM), most hits filed as cytotoxic. 0.76% of 410,000 active. AID 588856
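CellTiter-Glo luminescence gave cytotoxicity after 18 hours at 37 degrees C. The cells were HepG2 CAGA-GFP in 1% FBS DMEM, stimulated with 500 pg/mL TGF-beta after compound addition. %Activity was normalised to no-cell wells (complete cell-killing) and DMSO (no toxicity), and curves were fitted and classified.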
S2 tox: reduces viability in counter-screen for ATXN expression inhibitors; S2 cells (HEK-293 line with an ATXN2-luciferase reporter) viability, CellTiter-Fluor protease fluorescence, 24 h; 0.49% of 400,000 active; Potency, µM (titrated, usually from 56.7 µM), most hits filed as cytotoxic; also: nearly all actives have a fitted effect of over 40% in size
ATXN2 expr inh: ATXN2 expression inhibition; HEK-293 ATXN2-luciferase reporter, luminescence, 24 h; Potency, µM (titrated, usually from 57 µM), actives largely listed as inhibitors; 0.72% of 360,000 active; AID 1745845; also: nearly all actives have a fitted effect of over 55% in size
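qHTS (up to 57 uM final) was run with 24 h compound exposure of reporter cells at 37 °C. Each well was multiplexed: SteadyGlo luminescence measured ATXN2-luciferase expression after a fluorogenic Gly-Phe-AFC viability readout (25 uM final).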
Of the large screens only hits and unclear results are named; the others gave an inactive call. Calls follow the shape of the dose curve; as a rule, active = well fitted curve in the direction sought with a large enough effect; inconclusive = small, poorly fitted or top-dose-only effect, or another doubt; inactive = no such curve, though single readings can be large; an effect the other way counts as inactive or inconclusive.

CC[C@@H]1C(c2ccc(F)cc2)=NN(c2ccc(Br)cc2)[C@H]1C(=O)N1CCOC1=O	TGFb inhibitor inconclusive, GLP-1R inv ag 10µM, ATXN2 expr inh inconclusive
Cc1nc(SCC(=O)Nc2ccc(C)c(Cl)c2)cc(-c2ccccc2)n1	TGFb inhibitor 10µM (no result: GLP-1R agonist, S2 tox, ATXN2 expr inh)
COc1cc(C(=O)N2CCN(c3ccc(C)cc3C)CC2)cc(OC)c1OC	GLP-1R inv ag inconclusive
Cc1[nH]n2c(=O)cc(-c3ccc([N+](=O)[O-])cc3)nc2c1-c1ccccc1	TGFb inhibitor inconclusive, GLP-1R inv ag inconclusive, S2 tox inconclusive, ATXN2 expr inh 20µM
Cn1cnc([N+](=O)[O-])c1S(=O)(=O)Oc1ccc(Cl)cc1	TGFb inhibitor inconclusive, GLP-1R inv ag inconclusive, HepG2 tox 22µM, ATXN2 expr inh inconclusive (no result: S2 tox)
CC(C)SC1=NC(C)(C)C=C(/C=C/c2c(Cl)cccc2Cl)N1	TGFb inhibitor inconclusive, GLP-1R inv ag 2.82µM
COc1ccccc1-c1c(C)nn2c(N3CCCCCC3)cc(C)nc12	TGFb inhibitor 11µM, GLP-1R inv ag inconclusive, S2 tox inconclusive, ATXN2 expr inh inconclusive
CCC1=Nc2cc(C(=O)NC(C)c3ccccc3)ccc2Sc2ccc(Cl)cc21 (stereo not drawn)	GLP-1R inv ag inconclusive
CCCCCCCCCC[n+]1cc(Br)cc(Br)c1	TGFb inhibitor inconclusive, HepG2 tox 22.4µM (no result: GLP-1R inv ag, GLP-1R agonist, S2 tox, ATXN2 expr inh)
Cc1cc(N/N=C/c2ccc(O)c(C)c2O)nc(-c2ccccc2O)n1	TGFb inhibitor inconclusive, GLP-1R inv ag inconclusive, HepG2 tox 11µM, S2 tox 16µM, ATXN2 expr inh inconclusive
O=C(CSc1nc(Nc2ccccc2)nc(N2CCOCC2)n1)Nc1ccc([N+](=O)[O-])cc1	none
c1ccc(-c2cc3ccccc3nc2N2CCCC2)cc1	GLP-1R inv ag 2.51µM
CC(C)C[C@@H](C(=O)NCc1ccco1)N1C(=O)N2CCc3c([nH]c4ccccc34)[C@@]2(C)C1=O	TGFb inhibitor inconclusive, GLP-1R inv ag 10µM
Cc1ccc(CNC(=O)c2ccc(Cl)c(S(=O)(=O)N3CCCCC3)c2)cc1	TGFb inhibitor inconclusive, GLP-1R inv ag 10µM
C(=C\c1ccccn1)/c1ccccn1	none
N=c1ccn2c(n1)OC1C(O)[C@@H](CO)O[C@H]12 (stereo partly drawn)	none (no result: GLP-1R inv ag, GLP-1R agonist, S2 tox, ATXN2 expr inh)
COc1ccc(CN(C)C[C@@H]2OCCCC[C@H](C)Oc3ccc(NC(=O)Cc4ccccc4)cc3C(=O)N([C@@H](C)CO)C[C@@H]2C)cc1	GLP-1R inv ag inconclusive, S2 tox inconclusive
COC(=O)c1[nH]c2ccc(C)cc2c1NC(=O)CN1CCN(Cc2ccccc2)CC1	GLP-1R inv ag inconclusive
C[C@H](CO)N1C[C@H](C)[C@H](CN(C)Cc2ccc(Oc3ccccc3)cc2)Oc2ccc(NC(=O)Nc3cccc4ccccc34)cc2CC1=O	TGFb inhibitor inconclusive, GLP-1R inv ag inconclusive
Cc1ccccc1NC(=O)Cc1nc(COC(=O)c2ccc(S(C)(=O)=O)c([N+](=O)[O-])c2)cs1	TGFb inhibitor 13µM, GLP-1R inv ag inconclusive, S2 tox inconclusive (no result: ATXN2 expr inh)
CC(NC(=S)NC1CCC(C(C)(C)C)CC1)c1ccccc1 (stereo not drawn)	TGFb inhibitor inconclusive, GLP-1R inv ag 10µM, ATXN2 expr inh inconclusive
COc1ccc(NC(=O)c2c(C)oc3ccc(O)c(CN4CCCCCC4)c23)cc1Cl	TGFb inhibitor inconclusive, GLP-1R inv ag inconclusive, S2 tox inconclusive (no result: GLP-1R agonist)
C/C(=N\NC(N)=S)C1=CCC2C3CC[C@H]4CC(O)CC[C@]4(C)C3CC[C@]12C (stereo partly drawn)	TGFb inhibitor inconclusive, GLP-1R inv ag inconclusive, S2 tox 4.5µM (no result: ATXN2 expr inh)
CCNC(=O)c1c(NC(=O)c2nc(SCC)ncc2Cl)sc2c1CCCC2	none (no result: GLP-1R inv ag, GLP-1R agonist, S2 tox, ATXN2 expr inh)
CC(C)(C)c1ccc(OCCCNC2CCCC2)cc1	TGFb inhibitor inconclusive, GLP-1R inv ag 10µM, ATXN2 expr inh inconclusive
CC(CNC(=O)c1cccnc1)NC(=O)c1cccnc1 (stereo not drawn)	none (no result: TGFb inhibitor, GLP-1R inv ag, HepG2 tox, S2 tox, ATXN2 expr inh)
C#CCN(C[C@@H]1[C@@H](OC(=O)NCC2CCCCC2)[C@@H](OC(=O)NCC2CCCCC2)Cn2c(=O)ccc(=O)n21)S(=O)(=O)c1ccc(C)cc1	TGFb inhibitor 7.1µM, GLP-1R inv ag 2.5µM, S2 tox 3.5µM, ATXN2 expr inh 3.5µM
CCn1c(=NC(=O)CSC(C)=O)sc2cc(F)ccc21	none

Assay outcomes deposited in PubChem BioAssay by National Center for Advancing Translational Sciences (NCATS).
